Source: PubChem (several laboratories)
An excerpt weighted towards active compounds, which were near 3.5% of everything screened.
BoNT F protease: BoNT/F light chain protease inhibitors, primary screen, biochemical, flow cytometry, MLPCN library; Multiplex microsphere protease cleavage assay; 360,000 compounds, 0.22% hits; inhibition, % at 10 µM; AID 588497, 2011; Botulinum neurotoxin type F light chain protease (Clostridium botulinum); in the data active means inhibition above about 35%, passing the limit was not always enough; inconclusive means no clear call, values can overlap the other calls; further: plate controls were buffer without enzyme for full effect and enzyme alone for no effect
3CLpro inhibitor: SARS-CoV 3CLpro protease inhibitors, primary screen, biochemical, quenched FRET; 290,000 compounds, 0.14% hits; AID 1706, 2009; inhibition, % at 6 µM; recombinant SARS-CoV 3CLpro, quenched FRET peptide cleavage; in the data active means inhibition above about 12%
Autofluor counter: counter-screen for toxin protease inhibitors: compound fluorescence; compound autofluorescence counterscreen, microsphere flow cytometry; stronger effect = higher value; 360,000 compounds, 3.1% hits; AID 624483; fluorescence intensity (no concentration beside the values); in the data active means fluorescence intensity above about 16000; inconclusive means no clear call, values can overlap the other calls
BoNT A protease: BoNT/A light chain protease inhibitors, primary screen, biochemical, flow cytometry, MLPCN library | Botulinum neurotoxin type A light chain protease (Clostridium botulinum A str. ATCC 3502) | multiplex microsphere protease substrate cleavage | inhibition, % at 10 µM | 360,000 compounds, 0.17% hits; further: plate controls were buffer without enzyme for full effect and enzyme alone for no effect
Anthrax LF inh2: Bacillus anthracis LF protease inhibitors, primary screen, biochemical, multiplex microsphere, MLPCN library. multiplex microsphere protease cleavage assay. Lethal factor (Bacillus anthracis), P15917. inhibition, % at 10 µM. 360,000 compounds, 0.12% hits. AID 588501, 2011; further: plate controls were buffer without enzyme for full effect and enzyme alone for no effect
Active calls of the source: *; ? = inconclusive; . = no result shown. Unless noted, no stated cut-off is given here; in the data, active means inhibition above about 30%; inconclusive means no clear call, values can overlap the other calls; inactive means below that.

SMILES | BoNT F protease | 3CLpro inhibitor | Autofluor counter | BoNT A protease | Anthrax LF inh2
COc1ccc(-c2nc(CSCC(=O)NCc3ccco3)c(C)o2)cc1 | -15 | -5 | ? | -3 | -14
O=C(NCc1ccccc1)C1CC2CCCC(C1)C2=O (configuration not stated) | 12 | 0 | 17138* | ? | -12
CCc1ccccc1NC(=O)c1cc2ncc(Br)cn2n1 | 7 | 7 | 21333* | ? | -1
Cc1cc(NS(=O)(=O)c2ccc(NC(=O)Nc3ccc4c(c3)OCO4)cc2)no1 | -2 | -3 | 16204* | ? | 0
O=C(CN1CCCCCC1)NCC1CCCO1 (configuration not stated) | 1 | -4 | 4689 | -1 | -5
CCN(CC)NC(=S)Nc1ccccc1 | 2 | 0 | 22619* | 1 | -2
CCN(c1ccc(C)c(C)c1)S(=O)(=O)c1ccc2c(c1)CCN2C(=O)CCC(=O)O | -16 | 1 | 12888 | -1 | -4
COc1ccc(/C(N)=N/OC(=O)/C=C/c2ccccc2)cc1 | 62* | 3 | 2098 | 6 | 2
O=c1c2ccccc2[nH]c(=S)n1Cc1ccc2c(c1)OCO2 | 0 | -4 | 4052 | -1 | 3
CCc1ccc(C2=NN(CCC(=O)NC(C)c3ccc4c(c3)OCCO4)C(=O)CC2)cc1 (configuration not stated) | 2 | -2 | 3490 | 0 | 16
N#C/C(=C/c1cccc(C(F)(F)F)c1)c1nc(CCN2C(=O)c3ccccc3C2=O)cs1 | -4 | 0 | 6068 | 1 | -3
O=C(CSc1nc2ccccc2s1)N/N=C/c1ccco1 | -18 | 2 | 2121 | -1 | -2
Cc1ccc(C2=N/C(=C\c3cccs3)C(=O)N2Nc2ccccc2)cc1 | 51* | 0 | 2321 | 120* | 64*
N#C/C(=C\c1ccc(N2CCOCC2)o1)c1nc2ccccc2[nH]1 | 102* | -4 | 11443 | -17 | -4
COc1ccc(CCN2C(=O)C3C4C=CC(C3C2=O)C2C(=O)N(CCc3ccc(OC)c(OC)c3)C(=O)C42)cc1OC (configuration not stated) | 2 | 4 | 19991* | 2 | -5
O=C(Cc1ccccc1)NCCn1ccc2ccccc21 | 6 | 7 | 6292 | 9 | 8
CCCCCCCCCCS(=O)(=O)N/N=C/c1ccc([N+](=O)[O-])cc1 | 9 | -2 | 21737* | ? | -11
COc1ccc(CCN2CC(C(=O)NCc3ccco3)CC2=O)cc1OC (configuration not stated) | 0 | -5 | 16739* | 0 | -4
Cn1c(=O)c2c(ncn2CC(O)CNc2ccc(F)cc2)n(C)c1=O (configuration not stated) | -6 | 7 | 5470 | 0 | -3
O=c1c2ccccc2sn1-c1cc(S(=O)(=O)N2CCOCC2)ccc1N1CCOCC1 | 23 | 0 | 9835 | 83* | 1
S=c1[nH]nc(C2CCCCC2)n1/N=C/C(Cl)=C\c1ccccc1 | -2 | 8 | 2498 | 0 | -2
CCOc1ccccc1NC(=O)Nc1c(C)n(-c2ccccc2)c(=O)n1C | 2 | 4 | 20830* | 3 | -5
CC(=O)c1ccc(N2C(=O)[C@@H]3C(CCC(N)=O)NC4(C(=O)Nc5c4ccc(Cl)c5C)[C@@H]3C2=O)cc1 (some centres not stated) | -7 | -1 | 4516 | 0 | 0
COc1cccc(CNc2nc3nc(C)c(Cl)c(C)n3n2)c1 | -4 | 6 | 9275 | 0 | 9
O=S(=O)(c1ccc(Br)cc1)N1CCn2c(nc3ccccc32)C1 | -1 | -3 | 5189 | 0 | -1
SMILES | BoNT F protease | 3CLpro inhibitor | Autofluor counter | BoNT A protease | Anthrax LF inh2
CC(C)CCn1c(N2CCc3ccccc3C2)nc2c1c(=O)[nH]c(=O)n2C | -2 | -3 | 6162 | 0 | 0
CC(=O)c1c(C(C)=O)c(C)n(Cc2ccc3c(c2)OCO3)c1C | -12 | 0 | 22217* | -7 | -1
O=C(NCN1CCN(c2ccccc2F)CC1)c1ccccc1 | -2 | -4 | 23676* | -1 | 0
COc1ccc(CCNC(=O)COC(=O)C2CC2)cc1OC | 2 | . | 3738 | 0 | 3
COc1ccc(-n2c(C)cc(C(=O)CSc3nn4c(=O)c(C(C)(C)C)nnc4s3)c2C)cc1 | -17 | -2 | 11189 | -4 | -2
COC(=O)c1c(NC(=O)Cc2cccs2)sc2c1CCCC2 | -12 | 6 | 2143 | 0 | 0
COc1ccc(OC)c(CCNC(=O)CS(=O)(=O)Cc2nc(-c3ccc(C)cc3)oc2C)c1 | -5 | 6 | 23969* | -3 | -1
COC(=O)CC1=C(C(=O)OC)C2(C(=O)Nc3c(C)cccc32)C(C#N)=C(N)O1 (configuration not stated) | 2 | -1 | 20727* | ? | -16
O=C(OCC(=O)c1c[nH]c2ccccc12)c1ccc(Br)o1 | -2 | 0 | 10364 | 1 | 1
CCN(CC)C(=O)CSc1nnc(CCCCCNC(=O)OC(C)(C)C)o1 | 5 | -1 | 15625 | 3 | -2
COc1cc2cc(C(c3nnnn3C3CCCC3)N(C)C3CCCCC3)c(=O)[nH]c2cc1OC (configuration not stated) | -1 | -9 | 21407* | -2 | 0
CS(=O)(=O)NCCSCc1ccccc1 | -6 | -5 | 4466 | 0 | -1
Fc1ccc(-c2ccnc3nc(-n4cccc4)nn23)cc1 | 4 | 0 | 9565 | 1 | -1
CN1CCN(S(=O)(=O)c2ccc(NC(=O)c3ccc(F)cc3Cl)cc2)CC1 | 47* | 2 | 3183 | 4 | 26
CC(C)NC(=O)COc1ncnc2sccc12 | 2 | 4 | 18786* | 2 | -3
c1ccc(CCN2CN=C(Nc3nc4ccccc4s3)NC2)cc1 | ? | 1 | 3691 | ? | -5
Cc1ccc2cc(C(c3nnnn3C3CCCC3)N3CCN(c4ccc(F)cc4)CC3)c(=O)[nH]c2c1 (configuration not stated) | 0 | 6 | 22513* | 0 | -3
C[C@H]1CCC[C@H](O)CCCCCc2cc(O)cc(O)c2C(=O)O1 | -9 | 4 | 6177 | -1 | 0
O=C(Oc1ccc(N(Cc2cccs2)C2=NS(=O)(=O)c3ccccc32)cc1)c1ccccc1F | -4 | 0 | 22943* | 1 | -2
Cc1ccc(NC(=O)CN(Cc2ccccc2)S(C)(=O)=O)cc1C | -1 | -3 | 20638* | 0 | 1
COc1ccc(CCN2CC(O)=C(c3nc(C)cs3)C2=N)cc1OC | 0 | 0 | 23439* | 0 | 3
CN(C)c1ccc(NC(=O)CC2NCCNC2=O)cc1 (configuration not stated) | 2 | 3 | 21583* | ? | -7
COc1ccc2c(C)c(C(=O)N3CC[C@@H](N4CCC(O)CC4)[C@H](O)C3)oc2c1 | -1 | -2 | 8217 | -2 | 0
